DENV2 CPE – DENV2-induced cell death inhibition. 350,000 tested, 1.7% active. CPE inhibition, % at 9.99 µM. AID 651640. DENV2-infected cells, cytopathic effect rescue, plate reader; in the data active = CPE inhibition above about 20%, passing the limit was not always enough; inconclusive = no clear call, values can overlap the other calls; tested in BHK-21 cells;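 note: 0% = median of neutral control wells and 100% = median of positive control wells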
Rtt109 HAT inh – C. albicans Rtt109 histone acetyltransferase inhibition. inhibition, % at 34.9 µM. Q5AAJ8. purified Rtt109/Vps75, ThioGlo CoA-SH fluorescence, 4 h. 330,000 tested, 0.16% active;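 active = inhibition of at least 50% in every replicate; inconclusive = best replicate reaches 50% inhibition but some replicates fall short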
SIRT5 inh – sirtuin-5 (human) deacylase inhibition | Q9NXA8 | Purified SirT5, succinyl-peptide AMC, trypsin-coupled fluorescence | inhibition, % at 15 µM | 330,000 tested, 1.1% active; in the data active = inhibition above about 15%; inconclusive = no clear call, values can overlap the other calls
PDI inh – blocks human protein disulfide isomerase activity | AID 588391 | 350,000 tested, 0.052% active | PDI insulin aggregation turbidity, A650, 90 min | inhibition, % at 10 µM;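 active = mean inhibition across replicates of 30% or more, whatever share of single replicates reach that level; inconclusive = mean inhibition below 30% while every single replicate reaches 30%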
Target sequence (P07237 whole entry, looked up): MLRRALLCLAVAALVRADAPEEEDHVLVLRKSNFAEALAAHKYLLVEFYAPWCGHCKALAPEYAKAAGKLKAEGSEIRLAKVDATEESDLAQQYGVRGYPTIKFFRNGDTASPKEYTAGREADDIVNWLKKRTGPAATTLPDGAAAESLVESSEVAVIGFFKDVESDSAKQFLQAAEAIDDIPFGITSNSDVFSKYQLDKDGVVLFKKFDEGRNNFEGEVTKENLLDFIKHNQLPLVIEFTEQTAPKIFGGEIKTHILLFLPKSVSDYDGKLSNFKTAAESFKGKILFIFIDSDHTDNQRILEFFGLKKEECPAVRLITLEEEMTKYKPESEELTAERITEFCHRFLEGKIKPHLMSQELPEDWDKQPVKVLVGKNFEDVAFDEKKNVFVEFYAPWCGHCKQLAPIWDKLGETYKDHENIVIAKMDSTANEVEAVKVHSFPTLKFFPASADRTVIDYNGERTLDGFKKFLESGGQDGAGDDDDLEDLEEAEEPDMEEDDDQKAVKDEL
ERp5 inh – ERp5 (human) disulfide isomerase inhibition. AID 651711. Q15084. ERp5 insulin aggregation, absorbance 650 nm, 90 min. 350,000 tested, 0.05% active. inhibition, % at 9.99 µM;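 active = mean replicate inhibition above about 25%, with every replicate also reaching it, limit read from the data, passing the limit was not always enough; inconclusive = only one of those two criteria met; inactive = neither criterion met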
Starred values were filed as active, the others as inactive; ? = inconclusive; · = no result shown; ! = a repeat was not active. The list is not random: actives were taken first. Their share in the collection is about 2.3%.

SMILES	DENV2 CPE	Rtt109 HAT inh	SIRT5 inh	PDI inh	ERp5 inh
CCOC(=O)c1sc(NC(=O)c2ccncc2)c(C#N)c1C	43*	-6	2	-4	7
CCC(=O)N1CC2(C1)[C@@H](c1ccc(-c3ccccc3OC)cc1)[C@@H](CO)N2C(C)=O	4	·	-5	·	3
NC(=O)C(CCC(=O)c1ccc(Br)cc1)S(=O)(=O)c1ccccc1 (configuration not stated)	31*	-6	-4	-5	2
O=C(C1CC1)N1[C@@H](CO)[C@@H]2c3ccccc3NC[C@@H]21	95*	·	-3	·	-1
O=C(O)[C@]1(S(=O)(=O)c2ccccc2)C[C@@H]2ON=C(c3cccc(Br)c3)[C@@H]2C1	25*	-12	-5	-3	1
O=C(CN1CCOCC1)NCC[C@@H]1CC[C@H](NC(=O)Cc2ccccn2)[C@@H](CO)O1	23*	·	0	·	4
CO[C@H]1CN(C)C(=O)c2cc(NS(=O)(=O)Cc3ccccc3)ccc2OC[C@H](C)NC[C@H]1C	?	·	3	·	3
COc1ccc(CNC(=O)CCNC(=O)c2ccco2)cc1OC	39*	6	-3	-12	13
O=C(Nc1ccc(F)cc1)Nc1ccc2c(c1)[C@H]1C[C@H](CC(=O)N3CCCCC3)O[C@H](CO)[C@H]1O2	7	·	·	·	·
O=C(CCC(=O)OCC(=O)c1cccc([N+](=O)[O-])c1)Nc1cccc(Cl)c1Cl	·	-6	·	-2	·
Cc1ccc(-c2ccc3c(c2)O[C@@H](CN(C)Cc2ccccn2)[C@H](C)CN([C@@H](C)CO)S3(=O)=O)cc1	10	·	19*	·	-1
CC(O)(c1cccc(F)c1)c1nc(/C=C/c2ccccc2)cs1 (configuration not stated)	22*	·	·	-4	-1
CNC[C@H]1Oc2ccc(NC(=O)c3ccncc3)cc2CC(=O)N([C@H](C)CO)C[C@@H]1C	64*	·	2	·	-3
O=C(O)C1=C[C@@H](c2ccc(C(F)(F)F)cc2)C[C@@H](OCCCCO)O1	6	2	5	0	-4
Cn1c(=O)c2c(nc(OCCc3ccccc3)n2C)n(C)c1=O	0	2	26*	-3	-1
C[C@@H]1CN([C@H](C)CO)C(=O)c2cc(NS(C)(=O)=O)ccc2O[C@@H](C)CCCCO[C@H]1CN(C)S(=O)(=O)c1ccc(F)cc1	27*	·	3	·	-1
O=C(CN1CCOCC1)N1CCCCN2[C@H](C1)[C@@H](c1ccc(/C=C/c3ccccc3)cc1)[C@@H]2CO	6	·	-2	·	1
CO[C@@H]1CN(C)C(=O)c2ccc(NC(=O)Nc3cc(F)ccc3F)cc2OC[C@@H](C)N(C(=O)c2cnccn2)C[C@H]1C	-5	·	1	·	1
COc1ccc(C(=O)N2CCN(S(=O)(=O)c3ccc(C)cc3)CC2)cc1S(=O)(=O)N1CCOCC1	-5	-4	20*	-4	-5
COc1ccc2c3c([nH]c2c1)[C@@H](CO)N(C(=O)c1cccnc1)CC31CN(C(=O)NC(C)C)C1	2	·	11	·	1
CCN(CC)CCN1C(=O)C2C(C(=O)Nc3cccc(C)c3)C3C=CC2(O3)C1C(=O)NC1CCCC(C)C1C (configuration not stated)	3	1	19*	7	2
C[C@H]1CCCCO[C@H](CN(C)C(=O)NC2CCCCC2)[C@@H](C)CN([C@@H](C)CO)C(=O)c2cc(NS(=O)(=O)c3ccc(Cl)cc3)ccc2O1	13	·	6	·	6
CCC(=O)Nc1ccc2c(c1)OC[C@@H](C)N(C(=O)c1ccc(F)cc1)C[C@H](C)[C@@H](OC)CN(C)C2=O	4	·	5	·	-1
COc1ccc(-c2noc(Cn3cc(S(=O)(=O)N4CCCC4)ccc3=O)n2)cc1	1	3	22*	5	2
COc1ccc2c3c([nH]c2c1)[C@@H](CO)N(Cc1ccccc1F)CC31CN(C(=O)C2CCCC2)C1	12	·	10	·	-4
SMILES	DENV2 CPE	Rtt109 HAT inh	SIRT5 inh	PDI inh	ERp5 inh
CCCNC(=O)N[C@@H]1CC[C@H](CCn2cc(C3CCCC3)nn2)O[C@H]1CO	6	·	1	·	13
CCN(CC(=O)Nc1c(F)cccc1F)C(=O)c1ccc(COc2ccccc2)cc1	89*	-2	0	10	3
COc1ccc(S(=O)(=O)Nc2ccc3c(c2)CC(=O)N([C@H](C)CO)C[C@@H](C)[C@@H](CN(C)CC2CCCCC2)O3)cc1	-2	·	7	·	2
C[C@@H]1CN([C@@H](C)CO)C(=O)c2cc(NS(=O)(=O)c3ccccc3)ccc2O[C@@H]1CN(C)Cc1ccc(-c2ccccc2)cc1	11	·	18*	·	-3
Cc1ccc(S(=O)(=O)N[C@H]2CC[C@@H](CCn3cc(C(C)C)nn3)O[C@H]2CO)cc1	-13	·	25*	·	10
COc1ccc2c3c(n(C)c2c1)[C@H](CO)N(S(C)(=O)=O)CC31CCN(Cc2nccs2)CC1	24*	·	5	·	-2
O=C(Cc1ccccn1)N1CC(=O)N2[C@H](CO)[C@H](c3ccc(C#CC4CC4)cc3)[C@@H]2C1	40*	·	4	·	5
Cc1ccc(C(=O)NCC(=O)Nc2ccc(S(=O)(=O)Nc3cc(C)nc(C)n3)cc2)cc1	56*	11	2	5	5
COCC(=O)Nc1ccc2c(c1)C(=O)N(C)C[C@H](OC)[C@H](C)CN(C(C)=O)[C@@H](C)CO2	·	·	-1	·	-2
COc1ccc(-c2nc3c(C)cc(Br)cn3c2Cc2cccc(F)c2)cc1OC	89*	·	-2	·	-9
O=S(=O)(c1ccc2[nH]c3c(c2c1)CCCC3)N1CCCCC1	-5	15	2	-9	3
O=c1[nH][nH]c(-c2ccccc2O)c1C(C[N+](=O)[O-])c1ccc(Cl)cc1Cl (configuration not stated)	-5	-3	-3	7	4
O=C(c1ccc(F)cc1)N1CC(=O)N2[C@H](C1)[C@@H](c1ccc(C#CC3CCCC3)cc1)[C@@H]2CO	17	·	1	·	1
COc1cccc(-c2cnc3c(c2)C(=O)N([C@@H](C)CO)C[C@@H](C)[C@H](CN(C)Cc2ccccc2)O3)c1	25	·	3	·	-1
Cc1noc(C)c1NC(=O)N(C)C[C@@H]1OCCCC[C@@H](C)Oc2ccc(NC(=O)C3CCCCC3)cc2C(=O)N([C@@H](C)CO)C[C@@H]1C	25*	·	0	·	10
CO[C@@H]1CC[C@H]2CCN(C)C(=O)[C@H](C)N(C)C(=O)c3cc(C#N)ccc3OC[C@H]1O2	-2	·	-3	·	5
O=C([C@@H]1[C@@H](CO)[C@@H]2Cn3c(cccc3=O)[C@H]1N2Cc1ccccc1)N1CCCCC1	50*	·	-3	·	-1
C[C@@H]1CN([C@@H](C)CO)C(=O)c2cccc(NC(=O)c3nc4ccccc4s3)c2O[C@H]1CN(C)Cc1ccc(C(F)(F)F)cc1	-3	·	22*	·	1
CO[C@H](C(=O)N(C)C[C@H]1OCc2ccccc2-c2c(n(C)c3ccccc23)C(=O)N([C@@H](C)CO)C[C@@H]1C)c1ccccc1	26*	·	5	·	0

Bioassay records: PubChem BioAssay, Broad Institute
